# APE1 inh: APE1 (human) endonuclease inhibition; P27695; recombinant APE1, TAMRA/BHQ-2 abasic DNA cleavage fluorescence; Potency, µM (series often up to 65.8 µM), inactives show top-dose activity change, negative = inhibition, hits mostly inhibitors; hit rate 0.35% among 350,000;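 also: plate controls were vehicle for no effect and reference inhibitor for full effect; nearly all actives have a fitted effect of over 55% in size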
# Target sequence (P27695 whole entry, looked up): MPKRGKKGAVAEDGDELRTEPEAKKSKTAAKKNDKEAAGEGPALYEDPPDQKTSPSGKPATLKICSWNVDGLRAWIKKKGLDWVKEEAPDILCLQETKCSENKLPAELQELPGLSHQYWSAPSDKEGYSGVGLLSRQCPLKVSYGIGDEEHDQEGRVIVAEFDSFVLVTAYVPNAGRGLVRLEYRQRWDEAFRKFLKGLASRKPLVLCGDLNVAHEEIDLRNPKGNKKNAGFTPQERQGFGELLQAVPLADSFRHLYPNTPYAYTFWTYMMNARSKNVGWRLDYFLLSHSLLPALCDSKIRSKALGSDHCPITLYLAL
#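 Compound pre-exposure to 0.75 nM APE1, 15 min at ambient temperature. Reaction initiated with 50 nM TAMRA/BHQ-2 THF substrate, read immediately in kinetic mode, 525 nm excitation, 598 nm emission.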
# BLM inh-1: inhibitors of human Bloom syndrome helicase BLM; P54132; recombinant BLM DNA unwinding, fluorescence dequenching; Potency, µM (series often up to 56.1 µM), without a hit: at the top dose activity change, negative = inhibition, usual class: inhibitors; hit rate 0.2% among 350,000;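 also: plate controls were vehicle for no effect and no enzyme for full effect; nearly all actives have a fitted effect of over 35% in size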
# RECQ1 inh-1: inhibitors of human RECQ1 DNA helicase. RECQ1 DNA unwinding, red fluorescence kinetic read. hit rate 0.54% among 240,000. Potency, µM (doses to about 57.3 µM), without a hit: at the highest dose activity, negative = inhibition, most hits filed as inhibitors;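 also: plate controls were vehicle for no effect and no enzyme for full effect; nearly all actives have a fitted effect of over 30% in size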
#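 50 nM RECQ1T1 preincubated 15 min with compound in Tris pH 8.0 buffer with MgCl2, DTT, Tween-20 and 2.5 ug/ml poly(dI-dC); started with 200 nM TAMRA/BHQ-2 forked duplex and 2 mM ATP. Unwinding read as fluorescence (525/598 nm), two reads 2 h apart.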
# GLS inhibitor: glutaminase GLS (human) inhibition; O94925; GLS enzymatic activity, qHTS titration; Potency, µM (highest dose often 45.5 µM), for the others: top-dose activity change, negative = inhibition, usual class: inhibitors; hit rate 0.21% among 410,000; AID 624170
#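 Assay buffer: 45 mM KH2PO4 pH 8.2, 0.02% Tween-20. hKGA acts on L-glutamine (1 mM solution added); product glutamate is reported by an oxidase/peroxidase Amplex Red coupling, with fluorescence taken at baseline and 30 min.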
# Tb PGK inh: blocks T. brucei phosphoglycerate kinase; P07378; PGK/GAPDH coupled, Kinase-Glo luminescence, 60 min; Potency, µM (highest dose often 57.5 µM), for inactives: top-dose activity change, negative = inhibition, hits mostly inhibitors; hit rate 0.043% among 380,000; AID 602233; also: nearly all actives have a fitted effect of over 60% in size
# Target sequence (P07378 whole entry, looked up): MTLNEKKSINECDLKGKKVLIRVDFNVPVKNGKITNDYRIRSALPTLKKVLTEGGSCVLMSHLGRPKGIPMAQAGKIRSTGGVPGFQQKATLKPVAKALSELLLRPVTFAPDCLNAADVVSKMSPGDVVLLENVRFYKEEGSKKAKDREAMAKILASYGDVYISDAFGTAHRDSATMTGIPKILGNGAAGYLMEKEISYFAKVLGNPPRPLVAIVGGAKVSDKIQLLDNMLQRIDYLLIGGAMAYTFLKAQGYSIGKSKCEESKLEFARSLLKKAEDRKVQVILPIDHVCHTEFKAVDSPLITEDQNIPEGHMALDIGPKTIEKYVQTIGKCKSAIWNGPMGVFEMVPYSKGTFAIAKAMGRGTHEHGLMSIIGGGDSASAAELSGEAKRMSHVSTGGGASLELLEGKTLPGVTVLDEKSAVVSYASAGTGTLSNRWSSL
#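 Recombinant glycosomal PGK reaction used 1,3-bisphosphoglycerate generated in-well by GAPDH (100nM final) in 100mM TEA pH 7.6, 5mM MgCl2, 0.01% Tween-20. After 60 minutes at room temperature, ATP was read by Kinase-Glo Plus luminescence end-point.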
# FEN1 inhibitor: human FEN1 inhibition; P39748; Recombinant FEN1 flap cleavage, fluorescence, 15 min; Potency, µM (top dose mostly 114 µM), for inactives: at the highest dose activity change, negative = inhibition, usual class: inhibitors; hit rate 0.35% among 390,000; also: nearly all actives have a fitted effect of over 65% in size
#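 Steps: FEN1 (10 nM) dispensed; compound added by pin tool; 15 min at room temperature; substrate added to 50 nM final; reads at 0 min and 15 min; data normalized and fitted (four-parameter Hill).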
# BLM inh-2: confirmation of inhibitors of human Bloom syndrome helicase BLM; BLM DNA unwinding, fluorescence quenching, biochemical; Potency, µM, without a hit: max response, negative = inhibition, actives largely listed as inhibitors; AID 2585; shares compounds with BLM inh-1; hit rate 40% among 220;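 also: strand separation dequenches TAMRA so unwinding raises red fluorescence; series mostly up to about 69 µM; nearly all actives have a fitted effect of over 45% in size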
# RECQ1 conf: confirmation of human RECQ1 helicase inhibitors; shares compounds with RECQ1 inh-1; hit rate 28% among 610; Potency, µM (top dose mostly 229 µM), inactives show at the highest dose activity change, negative = inhibition, most hits filed as inhibitors; AID 2708; RECQ1 helicase DNA unwinding, fluorescence; also: nearly all actives have a fitted effect of over 45% in size
# RECQ1 ADP FP: displaces ADP in a fluorescence polarization counter-screen for RECQ1 hits | ADP fluorescence polarization displacement counterscreen | shares compounds with RECQ1 inh-1 | AID 2711 | hit rate 27% among 530 | Potency, µM (titrated, usually from 228 µM), for the others: at the top dose activity change, negative = inhibition, usual class: inhibitors; also: nearly all actives have a fitted effect of over 45% in size
# RECQ1 inh-2: RECQ1 helicase inhibition confirmed, round 2. shares compounds with RECQ1 inh-1. recombinant RECQ1 DNA unwinding, red fluorescence. Potency, µM (highest dose often 119 µM), for the others: at the highest dose activity, negative = inhibition, actives largely listed as inhibitors. hit rate 15% among 1,100. AID 504841; also: nearly all actives have a fitted effect of over 50% in size
# * marks the source's active call; other numbers are inactive results; i = inactive; ? = inconclusive; · = no result shown; [ ] = another dose, or the depositor's remark. Sampled rows, rich in hits. Any-hit rate of the full collection: about 0.86%. Calls follow the shape of the dose curve; as a rule, active = well fitted curve in the direction sought with a large enough effect; inconclusive = small, poorly fitted or top-dose-only effect, or another doubt; inactive = no such curve, though single readings can be large; an effect the other way counts as inactive or inconclusive. Unless noted, % is scaled to controls: 0 for no effect and ±100 for the full control effect; potency is read from the fitted curve at half-maximal effect.
SMILES,APE1 inh,BLM inh-1,RECQ1 inh-1,GLS inhibitor,Tb PGK inh,FEN1 inhibitor,BLM inh-2,others
CCn1c(SCC(N)=O)nc2sc3c(c2c1=O)CCN(C)C3,5%,0.71µM*,7%,-22%,0%,4%,10%,
N#C/C(=C\c1ccc(N2CCOCC2)o1)c1nc2ccccc2[nH]1,?,22µM*,32µM*,-3%,-11%,?,?,RECQ1 inh-2=?
CC1(C)C(=O)NC2=C1C(=O)C(=O)c1ccccc12,?,2.5µM*,8.9µM*,·,·,·,5.1µM*,RECQ1 conf=0.5µM*;RECQ1 ADP FP=8.9µM*
CN(C)c1ccc(/C=C/c2ccc3c4ccccc4ccc3[n+]2-c2ccccc2)cc1,-3%,?,20µM*,-22%,?,8.9µM*,68µM*,RECQ1 conf=22µM*
Cc1c(C(=O)N(C)C)sc2c1c(=O)n(-c1ccc(Cl)c(Cl)c1)c(=O)n2CC(=O)Nc1ccc(Br)cc1F,·,0%,·,·,·,2%,·,
CCCNC(=O)CNC(=O)c1ccccc1OCC(=O)Nc1ccc(Br)cc1,·,·,·,·,·,-10%,·,
CCCc1nc2ccccc2c(=O)n1-c1ccc(C(=O)OCC)cc1,-3%,7.9µM*,8%,5%,i,7%,-6%,
O=C(N/N=C/c1ccc(F)cc1)c1cc(-c2ccco2)nc2ccccc12,4.5µM*,8.9µM*,10µM*,10µM*,?,79µM*,18µM*,RECQ1 conf=40µM*;RECQ1 ADP FP=?
O=C(CSc1nc2scc(-c3ccco3)c2c(=O)n1-c1ccccc1)NCC1CCCO1 (stereo unspecified),?,14µM*,?,·,-3%,1%,?,RECQ1 inh-2=?
Cc1cnc(CNc2nc(-c3ccc(N(C)C)cc3)nc3ccccc23)cn1,-4%,28µM*,?,·,·,·,20µM*,RECQ1 inh-2=?
COc1ccc(-c2csc(NC(=O)CSc3nc(C)nc4sc(C(=O)O)c(C)c34)n2)cc1,-2%,32µM*,-18%,16%,?,?,32µM*,
Oc1ccc(Nc2nc(NCC3CCCO3)c3ccccc3n2)cc1 (stereo unspecified),-7%,16µM*,14µM*,47%,5%,?,14µM*,RECQ1 conf=25µM*;RECQ1 ADP FP=?;RECQ1 inh-2=40µM*
CC(C)=C1C(=O)NN(c2ccc(C)c(Cl)c2)C1=O,-1%,-5%,?,16%,1%,-4%,·,RECQ1 inh-2=-3%
CCc1nc(Nc2ccc(N3CCN(C(C)=O)CC3)cc2)c2oc3ccccc3c2n1,?,-14%,?,36%,0%,-10%,·,RECQ1 inh-2=-17%
N=C1S/C(=C\c2ccco2)C(=O)N1c1nccs1,?,-2%,?,4%,-3%,-25%,·,RECQ1 inh-2=-42%
Cc1cccc2[nH]cc(/C=C3/C=Nc4ccccc43)c12,·,·,·,·,·,-4%,·,
CN1CCc2c(sc(NC(=O)c3cc4cc([N+](=O)[O-])ccc4s3)c2C(N)=O)C1,-3%,28µM*,?,·,·,·,29µM*,
O=C(COC(=O)C1(c2ccc(F)cc2)CCCC1)NCc1ccco1,-10%,22µM*,?,10%,i,-6%,-11%,
OC[C@H]1O[C@@H](O[C@H]2[C@H](O)[C@@H](O)[C@H](O)O[C@@H]2CO)[C@H](O)[C@@H](O)[C@@H]1O,-1%,·,·,·,·,·,·,
Cc1cc(=O)[nH]c2ccccc12,0%,0%,-13%,9%,-4%,-10%,·,
CC(C)(O)C#Cc1ccc(CN2CCCC(CO)(Cc3cccc(Cl)c3)C2)cc1 (stereo unspecified),-2%,-7%,?,-5%,-5%,-8%,·,RECQ1 inh-2=-26%
O=C1C(N2CCOCC2)=C(n2nnc3ccccc32)C(=O)c2ccccc21,-2%,35µM*,-19%,-6%,-6%,-12%,?,
CC(C)(C)C(=O)N1CCC2CC1c1cc(-c3ccc4c(c3)OCO4)ccc12 (stereo unspecified),·,·,·,-1%,·,·,·,
COc1ccc(CCNC[C@H](O)COc2cccc(C)c2)cc1OC,·,·,·,0%,·,·,·,
c1ccc2cnccc2c1,·,·,·,·,·,12%,·,
SMILES,APE1 inh,BLM inh-1,RECQ1 inh-1,GLS inhibitor,Tb PGK inh,FEN1 inhibitor,BLM inh-2,others
Cc1ccccc1NC1=C/C(=N\S(=O)(=O)c2ccc(C(=O)O)cc2)c2ccccc2C1=O,-8%,7.1µM*,·,3%,-6%,50µM*,11µM*,
Oc1ccc(N=Cc2ccc(OCc3ccccc3)cc2)cc1,?,32µM*,?,11%,?,?,-8%,
CC(C)c1ccc(NS(=O)(=O)c2cc(Br)cc3c2N(C(=O)C2CC2)CC3)cc1,·,-10%,·,1%,8%,9%,·,
O=C(O)CN=C1CC(c2ccccc2)CC(=O)/C1=C(/O)CCCN1C(=O)c2ccccc2C1=O (stereo unspecified),-10%,1%,i,1%,-8%,-5%,·,RECQ1 conf=?;RECQ1 ADP FP=6%
O=C(c1ccccc1)C(c1ccccc1)[n+]1csc2ccccc21 (stereo unspecified),·,·,·,·,·,-6%,·,
Cc1nc2c(ccc3nc(NC(=O)c4ccc5c(c4)OCCO5)sc32)s1,-3%,-24%,20µM*,-30%,·,?,30µM*,RECQ1 ADP FP=44%[91.9 µM];RECQ1 inh-2=45µM*
CCN(CC)CCCNC(=O)Cn1c(-c2cccs2)cc2cc(Cl)ccc21,·,-6%,·,-3%,-5%,5%,·,
O=C(CNC(=O)/C=C/c1ccco1)N=Nc1c(O)[nH]c2ccccc12,8.4µM*,20µM*,·,?,?,-3%,20µM*,
Cc1ccc(SCc2cc(=O)c3c(=O)n(-c4ccccc4)[nH]c3[nH]2)cc1,?,16µM*,?,-1%,0%,-9%,5%,RECQ1 inh-2=-7%
c1ccc(CC[n+]2ccncc2)cc1,·,·,·,·,·,7%,·,

# Screening results: PubChem BioAssay, National Center for Advancing Translational Sciences (NCATS)
